Measured values from PubChem BioAssay AID624257 (Broad Institute, 2012).
Measured potencies and affinities stand elsewhere.

Molecular target: PglD acetyltransferase (Campylobacter jejuni) (UniProt O86157)
Experiment: inhibition of C. jejuni PglD N-acetyltransferase – biochemical, DTNB absorbance, cherry-picked samples, set 2, dose response (AID 624257)
Settings: Purified PglD, DTNB absorbance 412 nm, CoA release; series mostly up to 19.5 µM; activity change, negative = inhibition: at the top concentration;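 active means compound slowing PglD reaction, half-maximal concentration at most twice top tested dose, in every test run; inconclusive means test runs disagree, or weak flat or poorly fitted curves; inactive means the rest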

Sequence of PglD acetyltransferase (Campylobacter jejuni) (O86157 1-203): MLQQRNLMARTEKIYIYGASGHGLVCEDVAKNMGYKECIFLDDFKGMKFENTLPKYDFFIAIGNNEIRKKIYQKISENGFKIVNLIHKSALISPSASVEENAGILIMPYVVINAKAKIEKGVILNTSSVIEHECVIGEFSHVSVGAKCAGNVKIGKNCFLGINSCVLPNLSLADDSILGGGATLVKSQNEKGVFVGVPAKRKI

Activity change, negative = inhibition, inactive:
CCc1ccc(N=C2NC(=O)/C(=C/c3cc(Br)c(OCC(=O)O)c(OC)c3)S2)cc1 -7.94%
CCn1c(SCc2nc3sc(C(=O)O)c(C)c3c(=O)[nH]2)nc2ccccc21 -38.5%
C=CC1=C(C(=O)O)N2C(=O)[C@@H](NC(=O)/C(=N/OCC(=O)O)c3csc(N)n3)[C@H]2SC1 -21.8%
